# Legend:
# [1] = target: T1, Aspartate--tRNA(Asp/Asn) ligase (Mycobacterium tuberculosis (strain ATCC 25618 / H37Rv)) (UniProt P9WFW3); test: Assay for Asp RNA synthetase-1 from Mycobacterium tuberculosis; type: functional; parameters: scale not given: direction of the effect not stated beside the values; details: 30 µM; note: in the data most compounds retested in dose-response had high values
# T1 sequence (whole entry): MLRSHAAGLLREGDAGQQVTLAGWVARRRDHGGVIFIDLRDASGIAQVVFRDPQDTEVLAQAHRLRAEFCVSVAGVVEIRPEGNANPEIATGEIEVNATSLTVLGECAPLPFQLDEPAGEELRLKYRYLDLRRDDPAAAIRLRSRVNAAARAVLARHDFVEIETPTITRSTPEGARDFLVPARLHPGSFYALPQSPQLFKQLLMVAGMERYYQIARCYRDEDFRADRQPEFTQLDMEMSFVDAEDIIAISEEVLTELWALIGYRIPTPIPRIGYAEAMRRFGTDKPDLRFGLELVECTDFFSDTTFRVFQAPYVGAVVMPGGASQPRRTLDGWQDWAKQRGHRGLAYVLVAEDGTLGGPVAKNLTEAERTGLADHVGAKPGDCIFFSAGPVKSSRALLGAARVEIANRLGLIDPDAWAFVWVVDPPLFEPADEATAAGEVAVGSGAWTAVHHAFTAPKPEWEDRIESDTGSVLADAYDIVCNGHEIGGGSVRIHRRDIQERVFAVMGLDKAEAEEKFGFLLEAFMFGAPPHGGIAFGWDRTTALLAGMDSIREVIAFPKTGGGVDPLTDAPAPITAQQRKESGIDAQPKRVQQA
# [2] = target: Shiga toxin 2 (Escherichia coli O157:H7) (UniProt P09385+P09386); test: E. coli 0.157:H7 Shiga Toxin SOP - stx2 screening assay; type: functional; parameters: scale not given: direction of the effect not stated beside the values; details: 30 µM
smiles,measurement,setting,value
CCn1cnnc1C1CCN(C(=O)c2cnc3ccccc3n2)CC1,Percent Effect,[1],-1.17%
same,Percent Effect,[2],-10.9%
CCc1nc(COc2ccc(OCc3cnn(C)c3)cc2)no1,Percent Effect,[1],0.524%
same,Percent Effect,[2],-31%
Cc1nc(C)n(CC2CCCN2Cc2ccn(-c3ccccc3)n2)n1 (centres undefined),Percent Effect,[1],0.0463%
same,Percent Effect,[2],-14.6%
Cc1cc(CN2CCN(C(=O)NCc3nc(C)cs3)CC2)on1,Percent Effect,[1],2.33%
same,Percent Effect,[2],27.5%
Clc1ccc2oc(C3CCN(Cc4cccnc4)CC3)nc2c1,Percent Effect,[1],1.26%
same,Percent Effect,[2],-46.7%
O=C(c1ccccc1OCC1CC1)N1CCCC(n2ccnc2)C1 (centres undefined),Percent Effect,[1],6.48%
same,Percent Effect,[2],-13.9%
Cc1nccn1C1CCCN(C(=O)c2ccc3c(c2)COC3)C1 (centres undefined),Percent Effect,[1],-1.72%
same,Percent Effect,[2],-16.7%
O=C(C(CNCc1ccncc1)c1ccccc1)N1CCOCC1 (centres undefined),Percent Effect,[1],11.7%
same,Percent Effect,[2],-69.6%
CC(C)(C)c1cnc(CN2CCC(c3ccnn3CCO)CC2)o1,Percent Effect,[1],-2.6%
same,Percent Effect,[2],-1.72%
Cc1ncc2c(n1)CN(Cc1nnc(-c3occc3C)o1)CC2,Percent Effect,[1],12.2%
same,Percent Effect,[2],-43.7%
Cc1ccc(CN2CCC3(CC2)CC(c2cccnc2)CO3)s1 (centres undefined),Percent Effect,[1],-2.49%
same,Percent Effect,[2],-7.07%
CCN(Cc1ccc2c(c1)OCO2)Cc1nc(C)no1,Percent Effect,[1],4.08%
same,Percent Effect,[2],23.9%
CCc1nnc2n1CCN(C(=O)c1cc3cc(F)ccc3[nH]1)C2,Percent Effect,[1],-1.91%
same,Percent Effect,[2],-31.4%
O=C(c1ccco1)N1C[C@H]2CCCN(Cc3cccs3)[C@H]2C1,Percent Effect,[1],6.24%
same,Percent Effect,[2],-1.93%
COCCN1C[C@H]2[C@@H](C1)N(C(=O)c1cccs1)CC[C@H]2OC,Percent Effect,[1],0.503%
same,Percent Effect,[2],3.28%
Cc1ccccc1N1CCCN(C(=O)CCCS(N)(=O)=O)CC1,Percent Effect,[1],6.58%
same,Percent Effect,[2],-25.7%
COc1ccc(C2=CCN(C(=O)C3CC(=O)N(C4CC4)C3)CC2)cc1 (centres undefined),Percent Effect,[1],1.54%
same,Percent Effect,[2],2.8%

# From ChEMBL document CHEMBL3988442, “University of Dundee, Small-Polar-MMV Screening Library” (2021)
